Assay [1] has as its target Calcium/calmodulin-dependent protein kinase type II subunit alpha (Homo sapiens) (UniProt Q9UQM7). The settings on record: at 1 µM.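 Note: reported value is a mean percent inhibition of CAMK2A.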
The target of assay [2] is Calcium/calmodulin-dependent protein kinase type II subunit delta (Homo sapiens) (UniProt Q13557). Conditions: at 0.1 µM.
Assay [3] has the same target. Conditions: at 1 µM.
Assay [4] addresses T1, Calcium/calmodulin-dependent protein kinase type IV (Homo sapiens) (UniProt Q16566).
T1 sequence (whole entry): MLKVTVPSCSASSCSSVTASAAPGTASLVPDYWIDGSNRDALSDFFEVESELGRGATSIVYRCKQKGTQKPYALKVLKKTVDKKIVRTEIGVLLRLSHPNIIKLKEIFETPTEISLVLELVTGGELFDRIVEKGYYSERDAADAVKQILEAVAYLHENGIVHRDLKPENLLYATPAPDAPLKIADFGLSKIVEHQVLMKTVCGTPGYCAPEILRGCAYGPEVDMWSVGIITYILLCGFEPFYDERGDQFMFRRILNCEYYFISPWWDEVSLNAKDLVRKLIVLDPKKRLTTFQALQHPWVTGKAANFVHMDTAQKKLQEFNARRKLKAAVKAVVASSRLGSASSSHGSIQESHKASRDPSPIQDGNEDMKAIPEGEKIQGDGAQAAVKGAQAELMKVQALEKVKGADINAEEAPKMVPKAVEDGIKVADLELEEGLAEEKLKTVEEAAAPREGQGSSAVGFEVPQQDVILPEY
Conditions: at 0.1 µM.

In assay [5] the target is T1, Calcium/calmodulin-dependent protein kinase type IV (Homo sapiens). Conditions: at 1 µM.
The target of assay [6] is T2, Serine/threonine-protein kinase Chk1 (Homo sapiens) (UniProt O14757).
T2 sequence (whole entry): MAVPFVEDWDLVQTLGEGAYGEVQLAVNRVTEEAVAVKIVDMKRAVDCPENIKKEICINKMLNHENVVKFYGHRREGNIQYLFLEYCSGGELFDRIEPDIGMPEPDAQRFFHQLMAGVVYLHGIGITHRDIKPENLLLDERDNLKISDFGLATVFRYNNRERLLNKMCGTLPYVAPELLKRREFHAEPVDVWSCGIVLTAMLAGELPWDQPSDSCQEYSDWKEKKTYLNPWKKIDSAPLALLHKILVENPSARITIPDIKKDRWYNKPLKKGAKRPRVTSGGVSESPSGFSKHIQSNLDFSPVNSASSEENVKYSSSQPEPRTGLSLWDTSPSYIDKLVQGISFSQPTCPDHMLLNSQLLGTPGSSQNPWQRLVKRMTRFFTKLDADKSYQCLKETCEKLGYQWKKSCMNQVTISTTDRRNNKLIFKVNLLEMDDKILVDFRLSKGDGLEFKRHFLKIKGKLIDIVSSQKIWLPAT
The settings on record: at 0.1 µM.

Assay [7] has as its target T2, Serine/threonine-protein kinase Chk1 (Homo sapiens). The settings on record: at 1 µM.
Assay [8] concerns the target Serine/threonine-protein kinase Chk2 (Homo sapiens) (UniProt O96017). Conditions: at 0.1 µM.
Assay [9] has the same target. Conditions: at 1 µM.
Assay [10] has as its target Death-associated protein kinase 1 (Homo sapiens) (UniProt P53355). The settings on record: at 0.1 µM.
Assay [11] has the same target. The settings on record: at 1 µM.
In assay [12] the target is T3, Serine/threonine-protein kinase DCLK2 (Homo sapiens) (UniProt Q8N568).
T3 sequence (whole entry): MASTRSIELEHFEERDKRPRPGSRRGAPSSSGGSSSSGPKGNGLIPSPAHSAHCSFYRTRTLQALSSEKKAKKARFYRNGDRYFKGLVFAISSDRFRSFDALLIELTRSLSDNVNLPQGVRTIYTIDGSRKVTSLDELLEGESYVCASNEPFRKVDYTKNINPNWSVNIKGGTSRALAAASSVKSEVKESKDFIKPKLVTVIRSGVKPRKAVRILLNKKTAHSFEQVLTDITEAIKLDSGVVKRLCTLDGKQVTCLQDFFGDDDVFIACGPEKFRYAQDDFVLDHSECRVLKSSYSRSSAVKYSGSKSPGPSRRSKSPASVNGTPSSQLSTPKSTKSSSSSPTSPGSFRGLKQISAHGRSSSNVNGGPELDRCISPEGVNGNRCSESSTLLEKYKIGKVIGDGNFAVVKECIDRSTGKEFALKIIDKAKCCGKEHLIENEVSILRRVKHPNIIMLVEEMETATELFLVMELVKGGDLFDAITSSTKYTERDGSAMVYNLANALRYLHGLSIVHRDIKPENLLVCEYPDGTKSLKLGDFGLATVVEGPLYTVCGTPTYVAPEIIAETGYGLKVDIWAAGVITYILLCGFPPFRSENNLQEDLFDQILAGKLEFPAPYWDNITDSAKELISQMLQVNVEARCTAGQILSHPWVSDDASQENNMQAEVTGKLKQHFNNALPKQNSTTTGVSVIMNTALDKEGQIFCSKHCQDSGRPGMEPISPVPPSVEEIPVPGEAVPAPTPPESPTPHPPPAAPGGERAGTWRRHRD
Conditions: at 0.1 µM.

Assay [13] has as its target T3, Serine/threonine-protein kinase DCLK2 (Homo sapiens). Conditions: at 1 µM.
Assay [14] has as its target MAP kinase-activated protein kinase 2 (Homo sapiens) (UniProt P49137). Conditions: at 0.1 µM.
The target is the same in assay [15]. The settings on record: at 1 µM.
Assay [16] concerns the target MAP kinase-activated protein kinase 3 (Homo sapiens) (UniProt Q16644). Conditions: at 0.1 µM.
The target is the same in assay [17]. The settings on record: at 1 µM.
Assay [18] has as its target Serine/threonine-protein kinase MARK1 (Homo sapiens) (UniProt Q9P0L2). Conditions: at 0.1 µM.
Assay [19] has the same target. Conditions: at 1 µM.
For assay [20], the target named is MAP/microtubule affinity-regulating kinase 3 (Homo sapiens) (UniProt P27448). The settings on record: at 0.1 µM.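 Note: mean percent inhibition of MARK3 kinase activity, measured within the GSK PKIS screening panel.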
MAP/microtubule affinity-regulating kinase 3 (Homo sapiens), sequence (P27448 whole entry, looked up): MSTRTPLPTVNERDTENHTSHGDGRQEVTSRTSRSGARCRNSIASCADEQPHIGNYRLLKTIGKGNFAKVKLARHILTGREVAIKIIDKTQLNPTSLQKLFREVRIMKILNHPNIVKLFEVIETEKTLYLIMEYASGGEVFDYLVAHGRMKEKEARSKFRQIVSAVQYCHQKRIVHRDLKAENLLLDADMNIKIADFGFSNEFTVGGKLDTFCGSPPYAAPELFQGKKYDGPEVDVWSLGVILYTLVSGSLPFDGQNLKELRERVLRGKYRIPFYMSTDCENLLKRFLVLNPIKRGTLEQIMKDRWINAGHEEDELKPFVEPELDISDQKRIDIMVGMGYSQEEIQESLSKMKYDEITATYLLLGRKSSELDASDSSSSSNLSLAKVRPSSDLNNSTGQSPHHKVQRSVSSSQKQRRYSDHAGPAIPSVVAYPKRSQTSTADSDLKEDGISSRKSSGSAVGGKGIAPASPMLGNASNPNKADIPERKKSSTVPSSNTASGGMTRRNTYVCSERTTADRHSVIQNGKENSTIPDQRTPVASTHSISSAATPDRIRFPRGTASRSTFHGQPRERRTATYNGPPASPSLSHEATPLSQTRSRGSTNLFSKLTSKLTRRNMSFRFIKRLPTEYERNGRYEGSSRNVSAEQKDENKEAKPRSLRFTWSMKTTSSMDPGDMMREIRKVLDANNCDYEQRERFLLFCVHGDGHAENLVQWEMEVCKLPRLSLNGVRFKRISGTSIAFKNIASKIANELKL

Death-associated protein kinase 1 (Homo sapiens), sequence (P53355 whole entry, looked up): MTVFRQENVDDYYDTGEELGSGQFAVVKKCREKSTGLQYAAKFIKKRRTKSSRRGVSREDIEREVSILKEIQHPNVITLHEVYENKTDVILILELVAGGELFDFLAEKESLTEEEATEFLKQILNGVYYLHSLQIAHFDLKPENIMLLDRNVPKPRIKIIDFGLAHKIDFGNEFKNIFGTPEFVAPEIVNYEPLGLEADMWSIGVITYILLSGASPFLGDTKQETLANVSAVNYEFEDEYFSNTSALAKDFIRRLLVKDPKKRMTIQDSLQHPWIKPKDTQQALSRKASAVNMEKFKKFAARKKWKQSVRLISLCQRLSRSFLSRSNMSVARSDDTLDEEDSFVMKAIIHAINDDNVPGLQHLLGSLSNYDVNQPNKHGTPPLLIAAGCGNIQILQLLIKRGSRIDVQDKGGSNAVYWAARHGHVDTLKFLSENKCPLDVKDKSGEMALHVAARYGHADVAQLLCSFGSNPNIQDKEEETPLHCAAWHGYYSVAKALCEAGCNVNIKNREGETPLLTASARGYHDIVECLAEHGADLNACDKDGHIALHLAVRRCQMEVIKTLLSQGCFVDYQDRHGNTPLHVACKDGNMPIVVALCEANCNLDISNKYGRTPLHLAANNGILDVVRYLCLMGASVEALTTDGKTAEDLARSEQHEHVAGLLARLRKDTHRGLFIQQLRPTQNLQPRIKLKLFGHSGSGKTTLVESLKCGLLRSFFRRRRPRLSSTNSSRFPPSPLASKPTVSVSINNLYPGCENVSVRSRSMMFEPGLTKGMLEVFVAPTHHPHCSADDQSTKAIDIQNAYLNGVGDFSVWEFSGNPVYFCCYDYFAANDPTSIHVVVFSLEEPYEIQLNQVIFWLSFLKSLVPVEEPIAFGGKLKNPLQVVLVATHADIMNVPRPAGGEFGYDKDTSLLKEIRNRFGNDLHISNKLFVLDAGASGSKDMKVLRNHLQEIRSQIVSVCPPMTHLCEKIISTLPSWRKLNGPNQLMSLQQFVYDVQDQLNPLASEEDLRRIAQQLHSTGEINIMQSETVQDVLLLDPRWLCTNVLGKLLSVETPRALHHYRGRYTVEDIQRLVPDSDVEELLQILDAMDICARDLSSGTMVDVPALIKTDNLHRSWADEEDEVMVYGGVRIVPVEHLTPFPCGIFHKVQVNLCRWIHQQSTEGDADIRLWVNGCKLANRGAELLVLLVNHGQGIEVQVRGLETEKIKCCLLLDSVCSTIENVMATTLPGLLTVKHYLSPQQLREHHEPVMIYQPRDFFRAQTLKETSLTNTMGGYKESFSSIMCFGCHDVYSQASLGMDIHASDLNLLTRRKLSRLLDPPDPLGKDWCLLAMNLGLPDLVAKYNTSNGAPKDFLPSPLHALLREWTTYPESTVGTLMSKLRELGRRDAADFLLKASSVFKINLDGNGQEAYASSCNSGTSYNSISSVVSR
MAP kinase-activated protein kinase 2 (Homo sapiens), sequence (P49137 whole entry, looked up): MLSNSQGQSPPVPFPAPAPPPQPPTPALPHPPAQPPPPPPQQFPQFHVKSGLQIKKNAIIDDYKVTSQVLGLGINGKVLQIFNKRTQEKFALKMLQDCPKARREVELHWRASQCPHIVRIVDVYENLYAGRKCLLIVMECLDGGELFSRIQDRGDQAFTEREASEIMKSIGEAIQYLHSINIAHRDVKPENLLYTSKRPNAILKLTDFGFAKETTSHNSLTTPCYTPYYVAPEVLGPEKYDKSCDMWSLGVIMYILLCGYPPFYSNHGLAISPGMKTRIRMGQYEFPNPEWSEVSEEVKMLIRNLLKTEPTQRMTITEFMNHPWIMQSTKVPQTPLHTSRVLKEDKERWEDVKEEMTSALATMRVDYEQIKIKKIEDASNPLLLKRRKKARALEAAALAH
Calcium/calmodulin-dependent protein kinase type II subunit alpha (Homo sapiens), sequence (Q9UQM7 whole entry): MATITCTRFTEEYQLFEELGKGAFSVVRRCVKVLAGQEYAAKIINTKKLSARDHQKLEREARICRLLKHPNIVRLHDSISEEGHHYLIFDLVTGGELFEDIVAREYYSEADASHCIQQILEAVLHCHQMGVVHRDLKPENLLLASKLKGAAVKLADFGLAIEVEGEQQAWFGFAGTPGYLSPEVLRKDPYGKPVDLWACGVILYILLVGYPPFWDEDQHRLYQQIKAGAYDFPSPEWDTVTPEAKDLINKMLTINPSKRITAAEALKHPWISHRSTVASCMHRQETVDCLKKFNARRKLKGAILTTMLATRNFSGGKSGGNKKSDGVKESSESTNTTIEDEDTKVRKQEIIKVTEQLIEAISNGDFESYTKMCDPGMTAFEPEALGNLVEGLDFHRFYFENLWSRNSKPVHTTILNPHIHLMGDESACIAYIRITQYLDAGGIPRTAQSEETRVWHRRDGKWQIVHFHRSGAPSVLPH
Serine/threonine-protein kinase Chk2 (Homo sapiens), sequence (O96017 whole entry): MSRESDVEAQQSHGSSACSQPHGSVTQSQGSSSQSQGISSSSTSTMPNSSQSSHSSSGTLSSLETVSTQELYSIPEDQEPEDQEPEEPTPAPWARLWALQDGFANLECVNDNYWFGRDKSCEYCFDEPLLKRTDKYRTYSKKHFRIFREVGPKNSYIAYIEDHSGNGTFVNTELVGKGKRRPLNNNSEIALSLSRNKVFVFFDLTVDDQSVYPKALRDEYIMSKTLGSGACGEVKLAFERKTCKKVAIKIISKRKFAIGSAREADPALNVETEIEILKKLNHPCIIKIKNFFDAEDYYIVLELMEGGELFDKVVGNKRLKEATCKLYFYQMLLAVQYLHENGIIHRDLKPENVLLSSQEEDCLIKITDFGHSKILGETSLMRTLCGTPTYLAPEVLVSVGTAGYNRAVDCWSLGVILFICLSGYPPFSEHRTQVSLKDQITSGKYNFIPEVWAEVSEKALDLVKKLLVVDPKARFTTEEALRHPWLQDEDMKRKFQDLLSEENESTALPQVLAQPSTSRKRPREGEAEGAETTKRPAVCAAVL
Serine/threonine-protein kinase MARK1 (Homo sapiens), sequence (Q9P0L2 whole entry, looked up): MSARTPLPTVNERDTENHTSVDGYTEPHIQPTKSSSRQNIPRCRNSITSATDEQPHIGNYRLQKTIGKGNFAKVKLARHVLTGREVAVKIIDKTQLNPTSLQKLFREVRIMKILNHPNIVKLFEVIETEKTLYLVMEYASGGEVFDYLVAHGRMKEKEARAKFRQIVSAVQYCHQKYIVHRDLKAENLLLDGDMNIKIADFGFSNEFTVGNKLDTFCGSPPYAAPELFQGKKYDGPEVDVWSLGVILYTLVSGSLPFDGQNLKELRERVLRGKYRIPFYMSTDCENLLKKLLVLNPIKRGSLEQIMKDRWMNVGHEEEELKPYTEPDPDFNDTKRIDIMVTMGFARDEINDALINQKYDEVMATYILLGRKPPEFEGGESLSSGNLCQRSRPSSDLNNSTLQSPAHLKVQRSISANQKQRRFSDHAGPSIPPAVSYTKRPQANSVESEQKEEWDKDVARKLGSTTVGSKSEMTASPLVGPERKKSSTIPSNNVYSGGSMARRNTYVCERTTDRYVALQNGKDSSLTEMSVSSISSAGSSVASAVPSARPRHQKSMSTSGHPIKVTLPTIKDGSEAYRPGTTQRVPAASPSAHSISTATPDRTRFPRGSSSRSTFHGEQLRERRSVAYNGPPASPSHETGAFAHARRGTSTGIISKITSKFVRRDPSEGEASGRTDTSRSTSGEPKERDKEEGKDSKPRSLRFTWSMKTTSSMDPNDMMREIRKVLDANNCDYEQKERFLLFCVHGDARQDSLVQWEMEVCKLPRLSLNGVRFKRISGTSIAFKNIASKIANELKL
Calcium/calmodulin-dependent protein kinase type II subunit delta (Homo sapiens), sequence (Q13557 whole entry): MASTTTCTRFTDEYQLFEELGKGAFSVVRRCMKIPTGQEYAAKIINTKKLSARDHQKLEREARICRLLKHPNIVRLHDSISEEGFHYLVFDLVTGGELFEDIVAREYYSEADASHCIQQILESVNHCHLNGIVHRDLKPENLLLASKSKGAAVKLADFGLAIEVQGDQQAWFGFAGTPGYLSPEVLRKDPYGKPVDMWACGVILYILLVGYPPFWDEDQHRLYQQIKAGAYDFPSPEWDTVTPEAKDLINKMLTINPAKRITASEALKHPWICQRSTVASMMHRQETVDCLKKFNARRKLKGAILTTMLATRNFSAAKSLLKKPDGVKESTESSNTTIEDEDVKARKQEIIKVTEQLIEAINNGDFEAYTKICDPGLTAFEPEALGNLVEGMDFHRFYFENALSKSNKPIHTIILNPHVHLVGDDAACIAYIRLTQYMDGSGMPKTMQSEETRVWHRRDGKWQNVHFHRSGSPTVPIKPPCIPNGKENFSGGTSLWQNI

Regarding `Cc1ccc2c(c1)/C(=N/Nc1ccc(S(N)(=O)=O)cc1)C(=O)N2`, the inhibition was 2.25% in assay [1]; 1.2% in assay [2]; 3.28% in [3]; 1.05% in [4]; 2.05% in [5]; 0.25% in assay [6]. The inhibition in assay [7] stood at 3.5%; in [8] it was 0.04%; in assay [9] it was 0.67%; in [10], 0.46%; in assay [11], 1.29%; in assay [12] it was 6.62%. The inhibition in assay [13] is -0.15%; in assay [14] it was -0.81%; in assay [15], -0.37%; in assay [16], 2.9%; in assay [17], 1.35%; in assay [18], 0.5%. In addition, the figures for the inhibition in [19] and in [20] were 3.86% and -0.22%, respectively.
Turning to `O=S(=O)(CCOCc1ccc(-c2ccc3ncnc(Nc4ccc(OCc5cccc(F)c5)c(Cl)c4)c3c2)o1)c1ccccc1`, the inhibition is -0.9% in [1]; 0.42% in assay [2]; 1.29% in assay [3]; -1.19% in assay [4]; -1.67% in [5]; 3.34% in [6]. In addition, the inhibition in [7] is 2.55%; in assay [8], 1.33%; in assay [9], 3.09%; in assay [10] it was 1.67%; in [11], 0.71%; in [12], -0.21%. Moreover, the inhibition in assay [13] is 1.2%; in assay [14], 0.69%; in [15], 0.79%; in assay [16], -0.36%; in [17] it was 2.16%; in [18] it was -0.2%. The inhibition came out at 2.87% in assay [19] and 0.76% in assay [20].
For `COc1cccc(-n2ncc3c(N/N=C/c4ccc(S(C)(=O)=O)cc4)ncnc32)c1`, the inhibition turned out to be 1.01% in assay [1]; 1.8% in [2]; 4.11% in assay [3]; 2.57% in assay [4]; 0.23% in [5]; 0.1% in assay [6]. Further, the inhibition in assay [7] is -1.03%; in [8], -0.14%; in [9] it was 0.05%; in assay [10] it was -1.65%; in [11] it was -2.35%; in assay [12] it was -3.49%. The inhibition was -3.25% in [13]; -0.57% in assay [14]; -0.87% in [15]; -0.21% in assay [16]; -1.31% in assay [17]; 0.85% in assay [18]. The values for the inhibition in assay [19] and in assay [20] were 4.83% and 0.34%, respectively.
For the molecule `CN(c1ccc(NC(=O)Nc2ccc(OC(F)(F)F)cc2)cc1)c1ccnc(Nc2cccc(S(N)(=O)=O)c2)n1`, the inhibition in assay [1] is -1.5%; in assay [2] it was 1.07%; in assay [3], 0.14%; in [4], -0.96%; in assay [5], 0.59%; in [6], 1.72%. Further, the inhibition is -0.01% in assay [7]; 5.43% in assay [8]; 25.9% in [9]; 3.79% in assay [10]; 2.02% in assay [11]; -2.05% in [12]. Also, the inhibition is 0.7% in [13]; 0.67% in assay [14]; -0.37% in assay [15]; 2.5% in assay [16]; 7.62% in [17]; 0.28% in assay [18]. Moreover, the inhibition in [19] was determined as 2.36%; in [20], 1.62%.
As to `Cc1ccc2c(-c3ccnc(Nc4ccc5c(c4)OCCO5)n3)c(-c3ccc(C(F)(F)F)cc3)nn2n1`, the inhibition was -1.51% in [1]; 0.22% in assay [2]; -0.06% in [3]; 2.15% in [4]; 0.11% in assay [5]; 1.74% in [6]. In addition, the inhibition in [7] was 0.1%; in assay [8], -0.69%; in assay [9], -0.6%; in assay [10], 2.74%; in assay [11], 1.35%; in [12] it was -1.42%. Moreover, the inhibition in assay [13] was -0.35%; in assay [14] it was 0.41%; in assay [15], -0.12%; in [16], 2.89%; in [17], 10.8%; in assay [18], 1.39%. Also, the inhibition in assay [19] was 2.56%; in assay [20], -1.05%.

(Values after ChEMBL document CHEMBL1961873, “Compounds: GSK PKIS; Assays: Nanosyn kinase panel” (2012).)
